Test results taken from PubChem BioAssay AID463115 (University of Pittsburgh Molecular Library Screening Center, 2010).
The campaign covered roughly 220,000 compounds. About 130 (0.059%) were called active. Rule as the data show it: active = inhibition above about 25%; inactive = the rest. This excerpt belongs to a sample that is enriched for actives.

Biological target: Furin (Homo sapiens) (UniProt P09958)
Test: human furin inhibitors, primary screen, biochemical, fluorescence intensity (AID 463115)
Conditions: purified furin, fluorogenic substrate cleavage, stronger effect = higher value; at 30 µM unless noted

Chain of Furin (Homo sapiens) (P09958 108-714 limits assumed): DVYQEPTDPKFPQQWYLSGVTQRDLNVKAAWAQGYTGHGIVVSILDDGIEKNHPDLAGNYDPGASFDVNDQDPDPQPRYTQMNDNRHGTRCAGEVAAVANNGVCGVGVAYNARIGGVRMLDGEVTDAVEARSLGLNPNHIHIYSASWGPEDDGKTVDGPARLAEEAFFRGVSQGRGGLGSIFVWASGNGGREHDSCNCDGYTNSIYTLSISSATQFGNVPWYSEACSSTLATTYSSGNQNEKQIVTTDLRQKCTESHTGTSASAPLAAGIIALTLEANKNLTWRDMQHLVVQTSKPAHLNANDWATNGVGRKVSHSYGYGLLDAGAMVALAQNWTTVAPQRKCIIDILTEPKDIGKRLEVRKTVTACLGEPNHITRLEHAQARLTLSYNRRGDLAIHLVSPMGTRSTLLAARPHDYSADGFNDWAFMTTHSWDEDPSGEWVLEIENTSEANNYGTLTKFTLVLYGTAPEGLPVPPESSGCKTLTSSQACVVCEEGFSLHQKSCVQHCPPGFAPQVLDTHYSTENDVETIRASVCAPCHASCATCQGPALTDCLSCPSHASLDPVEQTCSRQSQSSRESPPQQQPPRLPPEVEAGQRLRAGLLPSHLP

inhibition, inactive:
CCOC(=O)c1nnn2c1nc(N1CCN(c3ccccc3)CC1)c1ccccc12 -23.3%, CCC(=O)Nc1sc(C(=O)Nc2ccccc2)c(C)c1C(=O)OC -21.3%, Cc1ccc(-n2c(SCC(=O)N/N=C/C=C/c3ccccc3[N+](=O)[O-])nc3ccccc3c2=O)cc1 -14.5%, CC(C)C1Nc2c(C(=O)O)cccc2C(Nc2ccccc2C(=O)O)C1(C)C (stereo not drawn) -28%, O=C(c1cccc([N+](=O)[O-])c1)N1CCN(C(=O)c2ccco2)CC1 -10.7%, Cc1ccc(C(=O)NC(=S)Nc2ccc3[nH]c(=O)[nH]c3c2)cc1C -13.7%, CC(CC(=O)O)CC(=O)NNC(=O)c1cccc(Br)c1 (stereo not drawn) 4.22%, Cc1cccc(-n2c(SCC(=O)Nc3cccc(S(=O)(=O)NC4=NCCCCC4)c3)nc3ccccc3c2=O)c1C -12.8%, CC(C)C(O)C1CCN(Cc2nc(Cc3ccccc3Cl)no2)CC1 (stereo not drawn) -21.2%, Cc1ccc2nc(COc3ccc(N(C)S(=O)(=O)c4ccccc4)cc3)cc(=O)n2c1 -21.2%, CCOc1ncccc1C(=O)OCC(=O)NC1CC1 -17.7%, O=C(O)Cc1csc(NC(=O)CSc2nnnn2-c2ccc(O)cc2)n1 -27.1%, C#CCO[C@@H]1C[C@H](n2cnc3c(=O)[nH]c(NC(=O)C(C)C)nc32)O[C@@H]1CO -9.33%, COc1ccc(CCNc2cc(C)nc3c(-c4ccc(Cl)cc4)c(C)nn23)cc1OC 9.61%, Cc1nc2ccccn2c1C(=O)NN=C1CCN(C)CC1 -16.6%, COc1ccc(NC(=O)C(NC(C)=O)C(=O)NCc2ccccc2Cl)cc1 (stereo not drawn) -24.7% [at 20 µM], NNc1nc2c(Cl)cccc2s1 -15.9%, Cc1ccc(NC(=S)N(CCN(C)C)Cc2cccs2)cc1C -9.92%, CSc1ccccc1-c1nnc(-c2ccc(Cl)cc2)o1 -17.9% [at 20 µM], COC(=O)c1ccc(C(=O)OC)c(NC(=S)N2CCN(c3ccc(F)cc3)CC2)c1 -22.8%, CC12CN3CCN(CC(C3)/C1=N\NC(=O)c1ccccc1N)C2 -14.7%, CCOc1ccc(Oc2nc(C)cc(OC)n2)nn1 -13.8%, CCc1cc(C(=O)OC)c(NC(=O)CC2Sc3ccc(C(F)(F)F)cc3NC2=O)s1 (stereo not drawn) -18.6%, O=C(Nc1ccccc1C(=O)N1CCOCC1)c1ccc(Cl)cc1 -16.3%, O=C(/C=C/NNC(=O)c1cccc(Br)c1)c1ccccc1 0.209% [at 20 µM], COCCN1C(=O)N[C@@H](CCc2ccccc2)[C@H](C(C)=O)[C@H]1C -15.4%, CSCC[C@H](NC(=O)OC(C)(C)C)C(=O)N/N=C/c1cc2ccc(C)cc2nc1Cl -14.1%, O=C(Nc1cnn(Cc2ccc(Cl)cc2)c1)C1CCCC1 -14.4% [at 20 µM], O=C(NCc1ccco1)C(=O)c1cn(CC(=O)N2CCCCCC2)c2ccccc12 -16.3%, CC1=C[C@H]2Cc3cc(C)cc(C)c3S(=O)(=O)[C@@H]2C=C1 -14.9%, COc1ccc(/C=C/C(=O)c2ccc(NS(=O)(=O)c3ccc(C)cc3)cc2)cc1O -7.18%, Cn1c(=O)c2c(ncn2CC(COCc2ccccc2Cl)OCc2ccccc2Cl)n(C)c1=O (stereo not drawn) -9.34% [at 20 µM], CCC1C=C(c2ccccc2)C=CN=C1N(CC)CC (stereo not drawn) -18.4%, O=C(NC1CCN(Cc2ccccc2)CC1)c1cc(Br)c(Br)[nH]1 -27.8%, O=C(Nc1cccnc1)c1cc2cc(Br)ccc2oc1=O -18%, Cc1cc(C)n(-c2nnc(C)n2NC(=O)c2cccc(Cl)c2)n1 -15.9% [at 20 µM], Cc1nc2sc(C(c3ccco3)N3CCC4(CC3)OCCO4)c(O)n2n1 (stereo not drawn) -16.3% [at 20 µM], Cn1c(SCC(=O)c2ccc(F)cc2)nnc1-c1ccccn1 -22.4%, CCCCNC(=O)N1CCN(S(C)(=O)=O)CC1 -17.1%, CCOC(=O)/C(C#N)=C\c1c(C)cc(C)c(COC(C)=O)c1C -3.87% [at 20 µM], CCCN(CCC)CC(O)COc1ccccc1C(=O)Nc1ccccc1 (stereo not drawn) -22.6%, COC(=O)c1sc(NC(=S)NC(=O)c2ccc(C)cc2)nc1C -11.8%, CCOC(=O)CCCNC(=O)COC(=O)c1cc(Br)c(Br)s1 -22.9%, O=C1N=C(N2CCc3ccccc3C2)S/C1=C\c1ccc(O)cc1 -5.76%, CC(C)Oc1ccccc1C(=O)NC(CO)C(=O)O (stereo not drawn) -21.8%, O=C(Nc1nccs1)C1CCN(S(=O)(=O)c2ccc(Cl)c(C(F)(F)F)c2)CC1 -14.1% [at 20 µM], C/C(=N\Nc1nc2ccccc2[nH]1)c1cccs1 -12.4%, CC1(C)CC(=O)C(N=Nc2ccc(S(=O)(=O)N3CCCCCC3)cc2)=C(O)C1 -26.5%, COc1ccc(OC)c(S(=O)(=O)NCCC(C)C)c1 -25.7%, C=CCn1c(C(C)NC(=O)CC)nc2ccccc21 (stereo not drawn) -10.5% [at 20 µM], C=C(C)C1CC=C(C)/C(=N/NC(=O)CCCNc2cccc(C)c2)C1 (stereo not drawn) -8.06%, CCOc1ccc(N2C(=O)/C(=C/c3ccc(C)o3)N(C)C2=S)cc1 3.15%, Cc1c(Br)cc(C(=O)N2CCCCCC2)c(C)c1C -19.1% [at 20 µM], O=C(NCCc1ccccn1)c1cc(-c2ccc(Cl)cc2)nc2ccccc12 -20.1%, CCOC(=O)Cn1c(=O)oc2cc(S(=O)(=O)NCC3CCCO3)ccc21 (stereo not drawn) -8.46%, CCc1ccc(NC(=O)CC2C(=O)NCCN2C(=S)Nc2ccccc2)cc1 (stereo not drawn) -22.7%, O=C(NCc1cccnc1)Nc1cccc(NC(=O)NCc2cccnc2)c1F -13.7%, CCCCNC(=O)OC(C)CNC(=O)OC (stereo not drawn) -9.97% [at 20 µM], CC(NC(=O)C(C)(C)C)C(c1cccs1)N1CCN(Cc2ccccc2)CC1 (stereo not drawn) -27.5%, Cc1ccccc1NC(=O)Nc1ccccc1N1CCCCC1 -10.3%, CC(=O)c1sc(NC(=O)c2cccc3ccccc23)nc1C -10.7% [at 20 µM], COc1ccc(C(=O)NC(=S)Nc2ccc(Cl)cn2)cc1OC -15.4%, C=CCn1c(Cn2nnc3ccccc32)nnc1SCC(=O)N/N=C/c1cc(Br)cc(OC)c1O 1.52% [at 20 µM], Cn1c(=O)n(C)c2cc(NS(=O)(=O)c3ccc(F)cc3)ccc21 -20.7%, NC(N)=Nc1nc2ccc(Br)cc2c(=O)[nH]1 -13.8%, CC1CCCC(C)N1/N=C/c1ccccc1OC(F)F (stereo not drawn) -34.3%, Cc1ccc(-n2nc3cc(Cl)c(NC(=O)c4ccco4)cc3n2)cc1 -6.45% [at 20 µM], O=C(O)C1C2CC2CN1C(=O)c1ccc(Cl)cc1Cl (stereo not drawn) -14.1%, O=S(=O)(NCC1CCCO1)c1cnc(Cl)c(Cl)c1 (stereo not drawn) -12.9%, Cc1ccc(-c2cc(C(F)(F)F)n3ncc(C(=O)N4CCCCC4c4cccnc4)c3n2)cc1 (stereo not drawn) -31.6%, Cn1c(CCCOc2ccc(Cl)cc2Cl)n[nH]c1=S -27%, CCn1c(=O)c([N+](=O)[O-])c(NCc2ccc3c(c2)OCO3)c2ccccc21 -12.9%, CC1=C(C)CC(C(=O)NC(C)CCc2ccccc2)C(C(=O)O)C1 (stereo not drawn) -15%, COc1cc(OC)c(C(=O)OC(C)C(=O)Nc2cc(C(F)(F)F)ccc2Cl)cc1OC (stereo not drawn) -12.3%, CSc1nc(C)nc(C2CC2)c1C#N -16.6%, CCC(=O)Nc1nc2ccccc2n1Cc1ccccc1C -19.3%, O=C(NN1C(=O)C2C(C1=O)C1C=CC2C12CC2)c1ccccc1Cl (stereo not drawn) -7.61%, COc1ccc(C2=NOC3(CC(=O)N(c4ccc(Cl)cc4)C3=O)C2)c(OC)c1 (stereo not drawn) -21.1% [at 20 µM], Nc1c(NCCc2ccccc2)c2ccccc2oc1=O -0.514%, CC(C)CCN1CCN(Cc2ccc(C(F)(F)F)cc2)CC1CCO (stereo not drawn) -11.2%, CCc1cc(Br)ccc1NC(=O)C1CCCO1 (stereo not drawn) -9.19% [at 20 µM], CC(Sc1nnc(Cc2ccc([N+](=O)[O-])cc2)o1)C(N)=O (stereo not drawn) -20.4% [at 20 µM], CC(C)(C)NC(=O)NC(=O)COC(=O)Cc1ccc(Cl)cc1Cl -11.5%, Cc1ccc(/C=C/C(=O)O)cc1S(=O)(=O)N1CCC(Cc2ccccc2)CC1 -29.9%, O=C(c1ccc(OC2CCN(C(=O)c3cccnc3)CC2)cc1)N1CCCCCC1 -20.3%

inhibition, active:
CC(=O)NC(C)c1nc2ccccc2n1Cc1ccccc1F (stereo not drawn) 29.1% [at 20 µM], CC(=O)c1sc(NC(=O)c2ccc(C)cc2)nc1C 26.4% [at 20 µM], OC(CNCC1CCCO1)Cn1c2ccc(Br)cc2c2cc(Br)ccc21 (stereo not drawn) 31.4% [at 20 µM]
